# About 83,000 compounds went through this panel and 20% of them were active in at least one assay; those are over-represented in the sample as a whole.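 Results are percent growth after 48 hours of single-concentration exposure. 100 means growth as in untreated cells, lower positive values show inhibition; negative values down to -100 show cell death.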 Unmarked numbers belong to inactive results. Activity calls are given as the source filed them. The calls were made as follows: active = growth percent below 10; inactive = the rest.
# System: HL-60(TB) leukemia
# Test: NCI-60 one-dose screen, 48 h (100 = growth as untreated, 0 = no growth, -100 = all killed)
# Conditions: 10 µM unless noted
row,Compound,growth
1,COc1cc(C2C(C#N)=C(N)Oc3cc(O)ccc32)cc(OC)c1OC (stereo not given),-26% (active)
2,O=C1OC(=O)C2C1C1(Cl)C(Cl)=C(Cl)C2(Cl)C2C(=O)OC(=O)C21 (stereo not given),98%
3,CCOC(=O)C(C(C)=O)c1nc2sc3cc(Cl)c(Cl)cc3n2c(=O)c1C#N (stereo not given),100%
4,CNC(=O)c1cc(Oc2ccc(NC(=O)Nc3ccc(Cl)c(C(C)(C)C)c3)c(F)c2)ccn1,46.7%
5,CC(=O)c1c(/C=C/c2ccc(C)cc2)c2ccccc2[nH]c1=O,99.3%
6,Cc1ccc(C2CC(c3cccs3)=NN2c2ccc(S(N)(=O)=O)cc2)s1 (stereo not given),88.4%
7,CCNCCNc1cc(-c2ccc(C(F)(F)F)cc2)c(C#N)c2nc3cc(Cl)c(Cl)cc3n12,-56.9% (active)
8,COC(=O)c1nc(-c2ccccc2)oc1S(=O)(=O)N1CCC(C(N)=O)CC1,-33.2% (active)
9,COc1ccc2c(c1OC)CO[C@@H]2[C@H]1c2c(cc3c(c2OC)OCO3)CCN1S(=O)(=O)c1cn(C)cn1,-0.0238% (active)
10,CN(Cc1cnc2nc(N)nc(N)c2n1)c1c(Cl)cc(C(=O)NC(CCC(=O)O)C(=O)O)cc1Cl (stereo not given),18.6%
11,N/C(=N\N=C\c1ccc2c(c1)OCO2)N/N=C\c1ccc2c(c1)OCO2,80%
12,Cc1ccc2[nH]c(=S)n(-c3ccc(S(=O)(=O)Nc4ccc(Cl)nn4)cc3)c(=O)c2c1,100%
13,N#C/C(=C/N1C(=O)/C(=C/c2ccc([N+](=O)[O-])cc2)SC1=S)c1nc2ccccc2s1,93.3%
14,CC(C)CC1NC(C)(C)CO1 (stereo not given),133%
15,O=C(O)/C(=C/c1ccc(O)cc1)c1ccccc1,96%
16,CCn1c(SCCc2ccccc2)nnc1-c1nn(-c2ccc(Cl)cc2Cl)c(-c2ccc(Cl)cc2)c1C,67.8%
17,O=S(=O)(CCN1CCOCC1)Nc1cncc(-c2ccc3ncnc(Nc4ccc(F)c(Cl)c4)c3c2)c1,110%
18,O=C(/C=C/c1cccnc1)NCCCCC1CCCN(C(=O)c2ccccc2)C1 (stereo not given),63.6%
19,COc1ccc(C(=O)/C=C/c2ccc(C)cc2)cc1S(N)(=O)=O,56.2%
20,C=CCn1ccc(=O)nc1SC,96.4%

row,Compound,growth
1,COc1cccc(-c2nc3sccn3c2-c2ccnc(NCCCNS(=O)(=O)c3ccc(F)cc3)c2)c1,-13.5% (active)
2,CCCCCC/C=C1\CCC(CN2CCCC2)C1=O (stereo not given),62.2%
3,CN1CCN(CCCCCN=c2cc3c(=O)n(CCCCCN4CCN(C)CC4)c(=O)c4c(NCCCCCN5CCN(C)CC5)cc5c(O)n(CCCCCN6CCN(C)CC6)c(=O)c2c5c4-3)CC1,51.5%
4,C/C=C/C1OCC(CC)C(CCC)O1 (stereo not given),88.1%
5,CN(C)c1ccc(/C=C(\C#N)c2nc3ccccc3s2)cc1,93.3%
6,CN1CCN(CCCOc2ccc3ncnc(Nc4ccc(Oc5cccc(C(F)(F)F)c5)c(Cl)c4)c3c2)CC1,-45.9% (active)
7,NC(=S)Nc1ccc2c(c1)Cc1ccccc1-2,77.4%
8,COc1ccc(/C=C2/CN(C(=O)c3ccc(C)cc3)C/C(=C\c3ccc(OC)cc3)C2=O)cc1,80%
9,O=C1NN(C(=O)c2ccc(Cl)cc2)C(c2ccccc2)=N/C1=C\c1cn(-c2ccccc2)nc1-c1ccccc1,94.5%
10,COc1cc(CCNc2cnc3cc(N)cc(N)c3n2)cc(OC)c1,27.9%
11,CC(C)(C)n1cc(-c2ccnc(NCCNS(=O)(=O)c3ccc(F)cc3)c2)c(-c2cccc(O)c2)n1,46.6%
12,COc1ccc(S(=O)(=O)N(C)c2oc(-c3ccc(Cl)cc3)nc2C#N)cc1,63.9%
13,CC1SC(N)=NC1=O (stereo not given),104%
14,NC(=O)c1cccc(-n2ccc3cc(NC(=O)Nc4cc(C(F)(F)F)cc(C(F)(F)F)c4)ccc32)n1,39.3%
15,Nc1nc(-c2ccc(Cl)cc2)nc2c1sc(=S)n2-c1ccccc1,103%
16,CCN1CCN(c2nc(NNC(=O)c3ccc(OC)cc3)nc(N3CCN(C(c4ccccc4)c4ccccc4)CC3)n2)CC1,18.7%
17,Nc1c(C(=O)C[C@@H](N)CO)ccc2c1C(=O)CCO2,51.9%
18,Oc1ccc(N=Cc2ccc(OCc3ccccc3)cc2)cc1,104%
19,CCOC(=O)NNc1[nH]c(-c2ccc(OC)cc2)cc1C#N,-42.4% (active)
20,OCCCc1n(Cc2ccc3ccccc3c2)c2ccccc2[n+]1Cc1ccc2ccccc2c1,-43.5% (active)
